Source: PubChem BioAssay
D2 ag-1: human D2 receptor agonism in beta-arrestin assay | 360,000 compounds, 0.084% hits | activation, % (test concentration not listed) | P14416 | DiscoveRx PathHunter D2 beta-arrestin, luminescence, 90 min; 100% = 57 uM dopamine signal; in the data active = activation above about 40%; inconclusive = between about 15% and that limit
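Agonist mode: compounds alone added to overnight-plated D2 PathHunter cells for 90 min at 37 C, with 57 uM final dopamine (EC100) defining full response. Beta-arrestin recruitment detected by chemiluminescent reagent, read after 1 h at ambient temperature.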
D2 antagonist: D2 dopamine receptor (human) antagonism. P14416. HEK293 TREx D2 cells, calcium flux, dopamine EC80. inhibition, % at 10 µM. 340,000 compounds, 2% hits; in the data active = inhibition above about 30%; inactive = below that, where a call was filed; also: 0% is about no effect
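Compounds are added to dye-loaded, induced HEK293 T-REx cells coupled to calcium release via D2; after a 3 min kinetic read an EC80 dopamine stimulus is given and fluorescence is recorded for 3 more min.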
D2 ag-2: D2 dopamine receptor (human) agonism. P14416. HEK293 T-REx D2 cells, calcium flux agonist mode. activation, % at 2 µM. 340,000 compounds, 0.53% hits. AID 485358;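 active = activation over 3 SD above normal in the single-dose calcium agonist read, cut at about 30% in these data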; also: 0% is about no effect
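In this primary screen, compounds producing a positive calcium signal within 180 s of addition to tetracycline-induced, force-coupled HEK293 Trex D2 cells are flagged; cells are dye-loaded with a no-wash calcium kit beforehand.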
D2 PAM-1: human D2 receptor positive allosteric modulation; DiscoveRx D2 beta-arrestin cells, luminescence, 90 min; 100% = 57 uM dopamine signal; potentiation, % (test concentration not listed); 360,000 compounds, 0.23% hits; in the data active = potentiation above about 50%; inconclusive = mostly about 30% to 49%
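D2 cells co-treated with compound plus 50 nM dopamine (EC20) for 90 min at 37 deg C to detect potentiation. Beta-arrestin recruitment was read as enzyme-fragment luminescence after 1 h at ambient temperature. Full response was set by 57 uM dopamine.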
D2 PAM-2: positively modulates the human D2 dopamine receptor allosterically. P14416. HEK293 T-REx D2, calcium flux, EC20 dopamine potentiation. potentiation, % at 10 µM. 340,000 compounds, 0.34% hits;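 active = potentiation over 3 SD above the plate norm, cut at about 30% in these data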; also: 0% is about no effect
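Potentiation of an EC20 dopamine calcium response is measured in a force-coupled, tetracycline-inducible Hek293 Trex D2 line. Compound-only kinetic reads over 180 s flag agonists before dopamine addition.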
D3 ag: activates human D3 dopamine receptor beta-arrestin recruitment. shares compounds with D2 ag-2. DiscoveRx D3 beta-arrestin cells, luminescence, 90 min. Potency, µM (top dose mostly 76.9 µM), for inactives: at the top dose activation, actives largely listed as activators. 2,300 compounds, 4% hits;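 also: potency is read from the fitted curve at half-maximal effect; 100% = dopamine control response; nearly all actives have a fitted effect of over 70% in size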
Target sequence (P35462 whole entry, looked up): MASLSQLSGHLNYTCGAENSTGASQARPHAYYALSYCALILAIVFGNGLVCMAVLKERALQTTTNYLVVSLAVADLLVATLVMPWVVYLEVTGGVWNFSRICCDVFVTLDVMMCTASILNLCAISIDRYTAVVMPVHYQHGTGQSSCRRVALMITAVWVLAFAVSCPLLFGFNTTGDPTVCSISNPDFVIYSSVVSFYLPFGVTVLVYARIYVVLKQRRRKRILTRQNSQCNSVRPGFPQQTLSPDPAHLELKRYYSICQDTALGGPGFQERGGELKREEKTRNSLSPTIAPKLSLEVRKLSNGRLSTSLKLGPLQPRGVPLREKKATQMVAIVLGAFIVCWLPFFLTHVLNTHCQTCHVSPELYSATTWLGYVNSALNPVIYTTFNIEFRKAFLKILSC
D2 ag-3: activates human D2 dopamine receptor in D3 counterscreen; shares compounds with D2 ag-2; DiscoveRx PathHunter D2 beta-arrestin, luminescence, 90 min; response scale: percent relative to full dopamine signal; Potency, µM (top dose mostly 76.9 µM), inactives show at the top dose activation, actives largely listed as activators; 2,300 compounds, 5.9% hits; also: potency is read from the fitted curve at half-maximal effect; % of control where 0% means no effect; nearly all actives have a fitted effect of over 70% in size
The depositor's hits bear a star; ? = inconclusive; nt = not tested or not shown. Most compounds without a hit are left out; they make up all but 2.4% or so of the library. Unless noted, calls follow the shape of the dose curve; as a rule, active = well fitted activation curve with a large enough effect; inconclusive = small, poorly fitted or top-dose-only effect; inactive = flat fitted curve, though single readings scatter.

SMILES	D2 ag-1	D2 antagonist	D2 ag-2	D2 PAM-1	D2 PAM-2	D3 ag	D2 ag-3
COc1ccc(-c2c(-c3cc(OC)cc(OC)c3)n(C)c3ccc(-c4ccc(S(N)(=O)=O)cc4)cc23)cc1	-2.0	-6.6	0.5	-6.5	-4.8	-3.5%	5.1%
O=C(NCC(c1ccco1)N1CCN(c2ccccc2F)CC1)C(=O)NC1CC1 (configuration not stated)	1.6	32.7*	23.2	29.0	-0.8	?	?
CCn1cc2nc(SCC(=O)Nc3cccc(Cl)c3C)n(Cc3ccc(Cl)cc3)c(=O)c2n1	nt	nt	0.6	nt	-5.8	nt	nt
COc1ccc(C2(CCN)CC(C)N(C)CC2C)cc1 (configuration not stated)	0.4	23.3	31.2*	-13.9	-17.4	-3.5%	2.7%
O=C(Cn1ncc2c([nH]c3ccccc32)c1=O)NCCCN1CCN(c2ccccc2)CC1	?	103.1*	-1.4	-26.7	-2.2	12.5%	?
O=C(N/N=C/c1cccc(Oc2ccccc2)c1)c1cc[n+]([O-])cc1	-0.5	13.8	-0.6	-2.9	3.5	nt	nt
COc1ccc(-c2noc(CCC(=O)NCCN3CCN(c4ccccc4F)CC3)n2)cc1	-0.6	64.7*	41.1*	-31.6	-26.5	-0.6%	17.7%
CC(c1ccccc1)n1c(-c2cccs2)nc2c(c(=O)c3ccccc3n2C)c1=O (configuration not stated)	-2.4	9.0	2.2	-9.2	20.4	-10.2%	-4.5%
COc1ccc(-c2nn(-c3ccccc3)cc2C(=O)Nc2ccc(C(=O)O)cc2)cc1	3.9	7.1	0.2	7.1	1.9	nt	nt
O=C(Cn1c(=O)cnc2ccccc21)NNC(=O)c1ccc(Cl)cc1	-2.2	nt	nt	-3.6	nt	1.4%	-2.7%
COc1ccc([N+](=O)[O-])cc1NC(=O)CC(c1ccccc1)c1ccccc1	-2.8	nt	nt	-0.5	nt	nt	nt
O=C(C1CCCN1C(=O)c1cccs1)N1CCN(Cc2ccc3c(c2)OCO3)CC1 (configuration not stated)	-3.2	36.6*	63.0*	9.6	-19.8	3.9%	16.2%
COc1ccc(S(=O)(=O)NC2CCN(Cc3ccccc3)CC2)cc1NC(C)=O	6.8	8.6	-0.8	-4.5	-7.8	nt	nt
Cc1ccc(NC(=O)N2CCCC(c3ccccc3)C2)cc1 (configuration not stated)	?	nt	nt	-0.9	nt	4.4%	8.4%
Cc1onc(-c2c(Cl)cccc2Cl)c1C(=O)N1CCc2ccccc2C1	-2.3	-0.2	72.4*	-8.1	-10.6	-2.4%	-1.1%
Cc1ccccc1NC(=O)C(Cc1ccccc1)N1Cc2ccccc2C1=O (configuration not stated)	nt	nt	-0.9	nt	nt	nt	nt
O=C(NC1(C(F)(F)F)NC(=O)N(c2ccccc2)C1=O)c1cccs1 (configuration not stated)	-5.4	29.6	-0.1	-11.9	-5.5	8.8%	-3.9%
CC1CCCN(S(=O)(=O)c2cccc(C(=O)NCc3ccco3)c2)C1 (configuration not stated)	2.5	nt	nt	-5.5	nt	nt	nt
Cc1cccc(NC(=O)COc2coc(CN3CCN(c4ccccc4)CC3)cc2=O)c1C	?	4.7	43.4*	-2.8	-14.0	-3.9%	23.9%
O=C(CN1CCN(c2ncccn2)CC1)NCc1ccc2c(c1)OCO2	?	37.1*	55.5*	1.2	-22.6	1.9%	19.2%
CCCCNC(=O)C1(C)CCCCN1C(=O)c1oc2ccccc2c1C (configuration not stated)	-5.2	nt	nt	-5.5	nt	nt	nt
CN(C)c1ccc(NC(=O)CCSc2nc(-c3ccco3)cc(C(F)(F)F)n2)cc1	nt	nt	0.2	nt	15.0	nt	nt
COc1cccc(C(=O)O[C@H]2[C@H](C)NS(=O)(=O)[C@H]3C[C@@H]4C=C[C@]23O4)c1	-3.8	9.4	2.1	-3.0	-30.7	-1.1%	-3.9%
CCCCN(CC)CCCNC(=O)CN1C(=O)CSc2ccc(S(=O)(=O)N3CCOCC3)cc21	4.2	-22.1	23.0	-8.1	-17.9	-6.3%	2.9%
CCOC(=O)c1ccc(N2CN(CCc3ccccc3)CNC2=S)cc1	-2.1	-14.6	6.8	-8.6	7.0	-5.3%	-4.1%
